In PubChem BioAssay (NCI):
Compounds without any hit were thinned out: in the full panel of roughly 83,000, 20% have a hit.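 96-well plates, one dose, 48 hours. Percent growth reported; active if below 10.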 Unmarked numbers belong to inactive results. Calls of active or inactive are those of the source.

These compounds were tested on MDA-MB-435 melanoma (assay: NCI-60 one-dose screen, 48 h (100 = growth as untreated, 0 = no growth, -100 = all killed)). Conditions: 10 µM unless noted.
Protocol: Growth inhibition of the MDA-MB-435 human Melanoma tumor cell line is measured as a screen for anti-cancer activity. Cells are grown in 96 well plates and exposed to the test compound for 48 hours. Compounds are tested at a single concentration, which is 10^-5 M for most compounds. The reported endpoint is percent growth (GI% or GIPRCNT), where numbers from 0 - 100% represent growth inhibition, and numbers from -100% - 0 represent cell death. For example, a value of 40 represents 60% growth inhibition. A value of 0 means no net growth occurred over the course of the experiment. A value of -40 indicates 40% of cells at the beginning of the experiment died by the end of the experiment. A value of -100 means all cells are dead at the end of the experiment.
NCI-60 Human Tumor Cell Lines Screen was performed using the standard one-dose NCI protocol, which is described in more detail at https://dtp.cancer.gov/discovery_development/nci-60/default.htm.
Compounds with GIPRCNT values below 10 were considered active. Activity score was based on GIPRCNT using the following formula: […]
Score is 0 for GIPRCNT values of 100 or above, 50 for GIPRCNT values of 0, and 100 for GIPRCNT values of -100.
`O=C(NC1CC1)c1cc2n(n1)CC(c1ccccc1)N2` (stereo not given) gave a growth of 99.4%. `CCCCNNC(=O)c1ccc(Br)cc1` showed a growth of 36.5%. For `Cc1ccc(S(=O)(=O)N2CCc3ccc(O)c4c3C2Cc2ccc3c(c2-4)OCO3)cc1` (stereo not given), the growth was -4.03% (active). `CCN1C(=O)C2(Nc3ccccc3S2)c2cc(C)ccc21` (stereo not given) gave a growth of 102%. In the case of `COc1c(O)c2c3c(c1OC)-c1ccccc1CC3N(S(=O)(=O)c1ccc(C)cc1)CC2` (stereo not given), the growth is reported as -0.0173% (active). For `COc1ccc(OC)c2ncccc12`, the growth was 105%. `O=S(=O)(Nc1ncccn1)c1ccc(Nc2ccc3nnc(-c4ccncc4)n3n2)cc1` showed a growth of 108%. Compound `N#Cc1ccc(C(F)(F)F)nc1N1CCC(C(=O)Nc2ccc(Cl)cc2)CC1` has a growth of 67.5%. For `Cc1cc(Cl)c2c(Cl)ccc(Cl)c2n1`, the growth was 102%. For `CC1SC(c2ccc(Cl)cc2)N(CCc2cccs2)C1=O` (stereo not given), the growth was -37.4% (active). `O=c1[nH]c(-c2ccncc2)nc2sc3c(c12)CCCCCC3` showed a growth of 77.7%. `N#CCCN1CCN(CCC#N)C1=S` was tested, and the growth was 106%. Work on `NC(=S)N/N=C1\c2ccccc2-c2c(F)c(F)c(F)c(F)c21` yielded a growth of 99.6%. `O=C(N/N=C/c1ccc2c(c1)OCO2)c1cnn2c1NC(c1ccccc1)C2` (stereo not given) was tested, and the growth was 3.07% (active). For `CC(C)(C)CC(C)(C)N(CSc1ccc(Cl)cc1)CSc1ccc(Cl)cc1`, the growth was 46.3%. In the case of `COc1ccc(-c2[nH]ncc2Nc2cc(OC)c(OC)c(OC)c2)cc1`, the growth is reported as -11.7% (active). In the case of `O=C1/C(=C/c2ccc(F)cc2)CN(Cc2cn(CCNc3ccnc4cc(Cl)ccc34)nn2)C/C1=C\c1ccc(F)cc1`, the growth is reported as -86.5% (active). `O=C1CCC(N2Cc3c(C#CCCCNC(=O)c4cc5c(o4)C(=O)c4ccccc4C5=O)cccc3C2=O)C(=O)N1` (stereo not given) was tested, and the growth was -94.5% (active). `CC(=O)Nc1ccc(S(=O)(=O)N/N=C\c2ccc(Cl)c(Cl)c2)cc1` gave a growth of 105%. With `COc1ccc(-n2c(SCc3cc(OC)c(OC)c(OC)c3)nc3ccc(C)cc3c2=O)c(OC)c1` the growth was -55% (active). In the case of `CCCC1=NNC(=O)C1`, the growth is reported as 98.5%. For `O=C(CCc1nnc2sc(/C=C\c3ccccc3)nn12)c1nc2ccccc2[nH]1`, the growth was 83.8%. `Cc1ccc(S(=O)(=O)N(c2ccc(Cl)cc2)c2ccc(Br)cc2C(=O)O)cc1` was tested, and the growth was 107%. Work on `COc1ccc(OC2=CC(=O)c3ccc(C)nc3C2=O)cc1` yielded a growth of 83%. For `Oc1cccc(Nc2nc(-c3ccccn3)cs2)c1`, the growth was 105%. Work on `COc1ccc(C2SC(C)C(=O)N2CCc2cccs2)cc1OC` (stereo not given) yielded a growth of 98.3%. With `O=C(COc1cccc(/C=C2\COc3ccccc3C2=O)c1)c1ccccc1` the growth was 43.1%. In the case of `O=c1oc2ccccc2cc1-c1csc(N/N=C/c2cc3ccccc3nc2Cl)n1`, the growth is reported as 95.7%. Compound `O=C1N/C(=C\c2ccccc2)c2ncccc21` has a growth of 109%. Work on `O=C1/C(=C/c2ccc([N+](=O)[O-])cc2)Oc2ccc(O)cc21` yielded a growth of 95%. In the case of `CCOC(=O)c1cc2c(n(C)c1=O)-c1cnn(-c3ccc(OC)cc3)c1CC2`, the growth is reported as 92.6%. `CCCCCCCC/C=C\CCCCCCCCOc1cccc(CC(=O)NCC[N+]2(C)CCCC2)c1` gave a growth of 85.7%. `Cn1c2ccccc2c2nn(Cc3ccccc3)c(=O)nc21` was tested, and the growth was 112%. For `Cc1ccc(-c2nnc(COc3ccc(-c4nnc(N)s4)cc3)o2)cc1`, the growth was 72.4%. With `O=C1NC(=O)C2(CCCC2C(=O)O)N1` (stereo not given) the growth was 105%. For `COc1cccc(OC(=O)c2ccccc2)c1OC(=O)c1ccccc1`, the growth was -16.4% (active). For `N#Cc1c(-c2cccc(F)c2)cc(-c2ccc(Br)s2)[nH]c1=O`, the growth was -25.8% (active). With `Cc1nc2cc(Nc3nc(NCCN)nc(Nc4ccc(F)cc4)n3)ccc2n1Cc1ccccc1` the growth was 80.4%. With `Cc1c(C)n(CC(O)CNC2CCCCC2C)c2ccccc12` (stereo not given) the growth was -67.9% (active). With `O=S(=O)(/N=C1C=C/C(=N\S(=O)(=O)c2ccccc2)c2ccccc2\1)c1ccccc1` the growth was 0.648% (active).
